Assay results published in PubChem BioAssay (Tox21).
Results filed as inconclusive are left out. Calls of active or inactive are those of the source. Unless noted, calls come from the whole dose curve; as a rule, active = well fitted curve in the direction sought with a large enough effect in the repeat runs; inconclusive = weak or mixed curves; inactive = no such curve, though single readings can be large; an effect the other way counts as inactive or inconclusive.

Assays:
[1] = qHTS assay to identify small molecule agonists of the estrogen receptor alpha (ER-alpha) signaling pathway in the presence of an antagonist - cell viability counter screen (AID 1259386);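 note: series mostly up to about 92 µM; cells exposed to compounds for 22 h at 37 °C before the viability read; nearly all actives have a fitted effect of over 30% in size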
Summary of the method: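 Viability counter screen using VM7Luc4E2 (full-length ER-alpha, four ERE-luciferase). The cells were treated with compounds alongside ICI-182,780 10.0nM for 22hr, and live-cell protease fluorescence was quantified with CellTiter-Fluor.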

[2] = biological target: Progesterone receptor (Homo sapiens) (UniProt P06401); test: qHTS assay to identify small molecule agonists of the progesterone receptor (PR) signaling pathway (AID 1346784; calls by dose curve; note: nearly all actives have a fitted effect of over 30% in size)
Summary of the method: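 Using charcoal-stripped serum (2%) to limit endogenous steroids, PR-UAS-bla HEK 293T cells received compounds for 16 hr at 37C after 6 hr plating; beta-lactamase FRET fluorescence was recorded following 2 hr substrate loading at room temperature.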

[3] = biological target: Progesterone receptor (Homo sapiens) (UniProt P06401); test: qHTS assay to identify small molecule antagonists of the progesterone receptor (PR) signaling pathway (AID 1346795; active = well fitted inhibition curve with a large enough effect in the signal ratio in the repeat runs, not every such curve was filed as active; the % refers to the signal ratio)
Summary of the method: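 Inhibition of R5020-induced (1 nM final) beta-lactamase reporter signal in PR-UAS-bla HEK293T cells was scored by FRET fluorescence after overnight (16 hr) compound treatment.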

[4] = qHTS assay to identify small molecule antagonists of the progesterone receptor (PR) signaling pathway - cell viability counter screen (AID 1346798); note: series mostly up to about 92 µM; nearly all actives have a fitted effect of over 50% in size
Summary of the method: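 ATP content as viability readout: CellTiter-Glo luminescence, 30 min room temperature, in PR-UAS-bla HEK293T cells after 16 hr compound/R5020 treatment at 37C and 5% CO2.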

[5] = qHTS assay to identify small molecule agonists of the progesterone receptor (PR) signaling pathway - cell viability counter screen (AID 1346799; calls by dose curve; note: nearly all actives have a fitted effect of over 45% in size)
Summary of the method: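 Cytotoxicity in PR-bla HEK293T cells: 16 h compound, 37C; CellTiter-Glo added post-FRET read; luminescence after 30 min RT.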

[6] = qHTS assay to identify small molecule antagonists of the TGF-beta/Smad signaling pathway - cell viability counter screen (AID 1346824); note: nearly all actives have a fitted effect of over 50% in size
Summary of the method: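 SBE-bla HEK 293T cells, incubated overnight, then compound plus 0.25 ng/mL TGF-beta1 (stock added) for 5 hr at 37 C. Viability was read in the same wells by CellTiter-Glo luminescence after 30 min at room temperature.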

[7] = qHTS assay to identify small molecule agonists of the TGF-beta/Smad signaling pathway - cell viability counter screen (AID 1346829); note: top concentration of the series differs between compounds; nearly all actives have a fitted effect of over 45% in size
Summary of the method: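 Tox21 qHTS format: SBE-bla HEK 293T cells treated with DMSO-dissolved compounds for 5 hr; CellTiter-Glo luminescence after 30 min at room temperature.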

[8] = qHTS assay to identify small molecule agonists of the TGF-beta/Smad signaling pathway (AID 1346859; active = well fitted activation curve with a large enough effect in the signal ratio in the repeat runs, not every such curve was filed as active; the % refers to the signal ratio; note: series mostly up to about 77 µM)
Summary of the method: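 Stable Smad binding element-beta-lactamase HEK 293T cells; 5 hr compound exposure at 37 C under 5% CO2; 2 hr room-temperature substrate step; fluorescence excited at 405 nm, collected at 460 nm and 530 nm.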

[9] = biological target: Thyrotropin-releasing hormone receptor (Homo sapiens) (UniProt P34981); test: qHTS assay to identify small molecule antagonists of the thyrotropin-releasing hormone receptor (TRHR) signaling pathway (AID 1346877; active = well fitted inhibition curve with a large enough effect in the repeat runs, not every such curve was filed as active; note: series mostly up to about 51 µM)
Summary of the method: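 Following an 18 h incubation at 37 °C and a 2 h calcium dye load, TRHR-HEK293 cells were exposed to compound (5 min, room temperature) and challenged with TRH, 1 nM final.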

[10] = biological target: Thyrotropin-releasing hormone receptor (Homo sapiens) (UniProt P34981); test: qHTS assay to identify small molecule agonists of the thyrotropin-releasing hormone receptor (TRHR) signaling pathway (AID 1346891; calls by dose curve;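 note: HEK293 cells expressing TRHR with calcium dye readout; series mostly up to about 58 µM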)
Summary of the method: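 In 1536-format, 1500 TRHR-Hek293 cells per well grew 18 h, took up calcium dye for 2 h at 37 °C, received compound, and were read kinetically; 15-point titrations, triplicates.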

[11] = Human pregnane X receptor (PXR) small molecule agonists, qHTS cell viability counter screen (AID 1346977); note: nearly all actives have a fitted effect of over 50% in size
Summary of the method: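 Readout is CellTiter-Fluor fluorescence from PXR-Luc HepG2 cells. Plated cells rested 5hr, then were treated with compounds for 24hr at 37C and 5% CO2, with reagent present during the last hour.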

[12] = Caspase-3/7 induction in HepG2 cells by small molecules, qHTS assay (AID 1346978); note: nearly all actives have a fitted effect of over 15% in size
Summary of the method: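 Wild-type HepG2 cells, 2,000/well, settled 5 hr at 37 C and 5% CO2, then compound-treated for 17 hr; caspase-3/7 activity read by luminescent Caspase-Glo 3/7 after 30 min at room temperature.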

[13] = Caspase-3/7 induction in CHO-K1 cells by small molecules, qHTS cell viability counter screen (AID 1346979); note: nearly all actives have a fitted effect of over 35% in size
Summary of the method: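 To flag cytotoxic compounds, treated CHO-K1 wild-type cells were given CellTiter-Fluor at 16hr and read fluorescently after 1hr at 37C; the caspase-3/7 luminescence was measured in these same wells.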

[14] = Caspase-3/7 induction in CHO-K1 cells by small molecules, qHTS assay (AID 1346980); note: nearly all actives have a fitted effect of over 15% in size
Summary of the method: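 Wild-type CHO-K1 cells exposed to compounds for 17hr at 37 C, 5% CO2. Caspase-3/7 activity then measured by Caspase-Glo 3/7 luminescence after 30min at room temperature.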

[15] = Caspase-3/7 induction in HepG2 cells by small molecules, qHTS cell viability counter screen (AID 1346981); note: series mostly up to about 92 µM; nearly all actives have a fitted effect of over 30% in size
Summary of the method: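 Viability determined by CellTiter-Fluor fluorescence in HepG2 wells also used for the luminescent Caspase-Glo 3/7 read. Compounds were present for 16 hr at 37 C, 5% CO2 before reagent addition.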

[16] = biological target: Nuclear receptor subfamily 1 group I member 2 (Homo sapiens) (UniProt O75469); test: Human pregnane X receptor (PXR) small molecule agonists, qHTS assay (AID 1346982); note: nearly all actives have a fitted effect of over 35% in size
Summary of the method: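 Compound-induced hPXR transactivation of a CYP3A4 luciferase reporter was scored in HepG2 PXR-Luc cells over 24 hr at 37 C, 5% CO2, by luminescence.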

[17] = biological target: Acetylcholinesterase (Homo sapiens) (UniProt P22303); test: Acetylcholinesterase (AChE) small molecule antagonists: colormetric cell-based qHTS assay (AID 1347395; calls by dose curve; note: nearly all actives have a fitted effect of over 30% in size)
Summary of the method: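 Neuroblastoma line SH-SY5Y supplied the enzyme; cells were preincubated with compound for 30 min at 37 C and 5% CO2. Acetylthiocholine with DTNB was then added for 90 min at 37 C, and thiocholine was measured by colour.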

[18] = biological target: Nuclear receptor subfamily 1 group I member 2 (Rattus norvegicus) (UniProt Q9R1A7); test: Rat pregnane X receptor (rPXR) activation by small molecules, qHTS assay (AID 1346983); details: rPXR luciferase reporter cells, One-Glo luminescence, 24 h; max activation: hits give high values; note: nearly all actives have a fitted effect of over 20% in size
Summary of the method: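 Cell-based rPXR activation assay: rPXR cells, 2,000 per well, rested 5hr at 37 C, then exposed to compounds in DMSO for 24 hr at 37 C. Luciferase activity read by One-Glo luminescence after 30 min at room temperature.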

[19] = biological target: Nuclear receptor subfamily 1 group I member 2 (Homo sapiens) (UniProt O75469); test: CYP3A4 induction through human pregnane X receptor (PXR) by small molecules, qHTS assay (AID 1346984); note: nearly all actives have a fitted effect of over 40% in size
Summary of the method: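 Readings come from a luciferase reporter: DPX-2 cells, which are HepG2 cotransfected with PXR and a CYP3A4-promoter construct, were exposed to test compounds for 24 h at 37C before One-Glo detection.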

[20] = biological target: Nuclear receptor subfamily 1 group I member 2 (Homo sapiens) (UniProt O75469); test: Human pregnane X receptor (PXR) activation by small molecules, qHTS assay (AID 1346985); note: nearly all actives have a fitted effect of over 40% in size
Summary of the method: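 DPX-2 cells (HepG2 co-transfected with a PXR response element and a CYP3A4-promoter luciferase construct) were seeded at 2,000 per well, rested 5 hr at 37C, then exposed to DMSO-dissolved compounds for 24 hr. Activation was read as luciferase luminescence.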
% is set by controls: 0 for no effect and ±100 for the full control effect.

Chain of Acetylcholinesterase (Homo sapiens) (P22303 whole entry, looked up): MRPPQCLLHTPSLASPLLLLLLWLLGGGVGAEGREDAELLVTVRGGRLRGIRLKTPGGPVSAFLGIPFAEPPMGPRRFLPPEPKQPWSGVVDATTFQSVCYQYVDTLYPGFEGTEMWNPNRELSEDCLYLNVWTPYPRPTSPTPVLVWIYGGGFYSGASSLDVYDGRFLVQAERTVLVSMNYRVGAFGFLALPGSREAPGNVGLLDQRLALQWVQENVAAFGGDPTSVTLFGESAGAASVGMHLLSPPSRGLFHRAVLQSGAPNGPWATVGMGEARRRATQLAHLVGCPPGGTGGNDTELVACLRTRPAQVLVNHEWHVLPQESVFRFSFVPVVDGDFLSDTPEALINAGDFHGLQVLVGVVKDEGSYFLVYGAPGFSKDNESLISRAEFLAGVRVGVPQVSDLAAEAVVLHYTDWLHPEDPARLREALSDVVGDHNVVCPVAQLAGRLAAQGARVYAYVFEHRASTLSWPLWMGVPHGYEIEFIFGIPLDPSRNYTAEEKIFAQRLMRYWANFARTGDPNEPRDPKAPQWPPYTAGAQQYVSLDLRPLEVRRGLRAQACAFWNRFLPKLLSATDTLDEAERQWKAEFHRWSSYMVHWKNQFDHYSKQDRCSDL
Chain of Nuclear receptor subfamily 1 group I member 2 (Homo sapiens) (O75469 whole entry, looked up): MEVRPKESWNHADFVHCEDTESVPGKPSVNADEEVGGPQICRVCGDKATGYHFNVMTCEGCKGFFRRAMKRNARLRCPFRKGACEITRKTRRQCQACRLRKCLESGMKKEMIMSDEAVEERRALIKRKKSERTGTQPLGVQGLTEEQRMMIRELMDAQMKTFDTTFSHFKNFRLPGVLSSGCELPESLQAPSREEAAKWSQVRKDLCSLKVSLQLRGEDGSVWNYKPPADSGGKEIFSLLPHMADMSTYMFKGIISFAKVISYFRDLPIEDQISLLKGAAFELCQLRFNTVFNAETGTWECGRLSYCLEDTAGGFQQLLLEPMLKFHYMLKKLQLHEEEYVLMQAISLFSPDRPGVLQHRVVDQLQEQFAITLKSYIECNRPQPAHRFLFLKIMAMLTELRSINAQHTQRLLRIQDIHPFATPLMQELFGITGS
Chain of Nuclear receptor subfamily 1 group I member 2 (Rattus norvegicus) (Q9R1A7 whole entry, looked up): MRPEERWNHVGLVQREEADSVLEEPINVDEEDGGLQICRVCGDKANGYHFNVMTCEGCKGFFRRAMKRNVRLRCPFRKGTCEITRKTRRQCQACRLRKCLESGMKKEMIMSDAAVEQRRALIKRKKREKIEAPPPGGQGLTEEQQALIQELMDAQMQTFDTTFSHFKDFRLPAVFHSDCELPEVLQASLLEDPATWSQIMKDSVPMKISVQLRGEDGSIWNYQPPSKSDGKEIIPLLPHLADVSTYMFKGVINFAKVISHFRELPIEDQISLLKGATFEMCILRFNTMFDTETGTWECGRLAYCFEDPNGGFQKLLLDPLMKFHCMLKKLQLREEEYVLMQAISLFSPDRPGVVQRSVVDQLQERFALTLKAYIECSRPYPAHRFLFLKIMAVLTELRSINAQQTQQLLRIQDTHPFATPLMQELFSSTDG
Chain of Thyrotropin-releasing hormone receptor (Homo sapiens) (P34981 whole entry, looked up): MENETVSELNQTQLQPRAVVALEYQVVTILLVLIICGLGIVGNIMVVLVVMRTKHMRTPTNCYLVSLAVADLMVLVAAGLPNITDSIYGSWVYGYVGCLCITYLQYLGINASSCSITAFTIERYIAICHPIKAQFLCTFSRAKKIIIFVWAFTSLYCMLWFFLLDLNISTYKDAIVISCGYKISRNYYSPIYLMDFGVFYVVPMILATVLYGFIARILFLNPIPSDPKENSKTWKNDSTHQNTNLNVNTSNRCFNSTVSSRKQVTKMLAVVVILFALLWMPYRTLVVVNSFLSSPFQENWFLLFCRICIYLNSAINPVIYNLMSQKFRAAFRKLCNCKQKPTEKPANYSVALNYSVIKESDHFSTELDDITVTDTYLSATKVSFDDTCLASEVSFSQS
Chain of Progesterone receptor (Homo sapiens) (P06401 whole entry, looked up): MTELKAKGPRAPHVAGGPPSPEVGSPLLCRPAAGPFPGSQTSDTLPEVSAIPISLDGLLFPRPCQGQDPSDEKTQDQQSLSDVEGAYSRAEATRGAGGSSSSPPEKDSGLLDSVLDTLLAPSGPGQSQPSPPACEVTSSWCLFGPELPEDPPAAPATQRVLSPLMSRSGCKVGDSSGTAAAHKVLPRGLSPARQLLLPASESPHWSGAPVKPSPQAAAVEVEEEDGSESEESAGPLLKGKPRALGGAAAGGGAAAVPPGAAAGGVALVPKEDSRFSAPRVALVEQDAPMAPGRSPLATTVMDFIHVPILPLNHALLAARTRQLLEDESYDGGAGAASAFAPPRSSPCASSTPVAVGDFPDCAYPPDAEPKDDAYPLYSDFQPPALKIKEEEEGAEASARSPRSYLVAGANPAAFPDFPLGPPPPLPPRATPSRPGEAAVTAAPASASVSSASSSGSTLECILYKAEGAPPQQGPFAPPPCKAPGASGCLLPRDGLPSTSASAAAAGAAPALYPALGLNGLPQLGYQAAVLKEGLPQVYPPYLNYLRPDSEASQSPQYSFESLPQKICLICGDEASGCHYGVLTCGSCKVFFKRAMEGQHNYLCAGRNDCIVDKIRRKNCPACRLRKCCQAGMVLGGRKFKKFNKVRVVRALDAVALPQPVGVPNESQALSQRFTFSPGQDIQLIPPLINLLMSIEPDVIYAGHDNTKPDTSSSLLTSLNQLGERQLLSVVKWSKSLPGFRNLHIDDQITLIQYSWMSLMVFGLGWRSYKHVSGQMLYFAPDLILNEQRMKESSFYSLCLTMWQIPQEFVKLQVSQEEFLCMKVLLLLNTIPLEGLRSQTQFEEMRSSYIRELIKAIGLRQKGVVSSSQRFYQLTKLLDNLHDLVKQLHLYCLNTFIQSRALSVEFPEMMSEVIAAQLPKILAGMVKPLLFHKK

N#CCCC#N
inactive: Potency [1] | Potency [2] | Potency [3] | Potency [4] | Potency [5] | Potency [6] | outcome [7] | outcome [8] | outcome [9] | outcome [10] | Potency [11] | Potency [12] | Potency [13] | Potency [14] | Potency [15] | Potency [16] | Potency [17]

O=C(N[C@H]1CN2CCC1CC2)c1cc2ccoc2cn1
inactive: Potency [1] | Potency [2] | Potency [3] | Potency [4] | Potency [5] | Potency [6] | outcome [7] | outcome [8] | outcome [9] | outcome [10] | Potency [11] | Potency [12] | Potency [13] | Potency [14] | Potency [15] | Potency [16]

NC1=NC(=O)C(c2ccccc2)O1 (centres undefined)
inactive: Potency [1] | Potency [2] | Potency [3] | Potency [4] | Potency [5] | Potency [6] | outcome [7] | outcome [8] | outcome [9] | outcome [10] | Potency [11] | Potency [12] | Potency [13] | Potency [14] | Potency [15] | Potency [16] | max activation [18] -2.64% | Potency [19] | Potency [20]

CN(C)CCc1ccc(O)cc1
inactive: Potency [1] | Potency [2] | Potency [3] | Potency [4] | Potency [5] | Potency [6] | outcome [7] | outcome [8] | outcome [9] | outcome [10] | Potency [11] | Potency [12] | Potency [14] | Potency [15] | Potency [16] | max activation [18] -2.69% | Potency [19] | Potency [20] | Potency [17]

CC1=C(C(=O)O)N2C(=O)[C@@H](N)[C@H]2SC1
inactive: activity change, negative = cytotoxicity [1] 2.04% [at 19 µM] | activation [2] -0.285% [at 19 µM] | activity change, negative = inhibition [3] 1.39% [at 18.9 µM] | activity change, negative = cytotoxicity [4] 11.2% [at 18.9 µM] | activity change, negative = cytotoxicity [5] 0.398% [at 19 µM] | viability change, negative = cytotoxic [6] 0.38% [at 15.8 µM] | activity change, negative = cytotoxicity [7] 8.87% [at 15.8 µM] | activation [8] 3.18% [at 15.8 µM] | activity, negative = inhibition [9] -1.01% [at 10.5 µM] | activation [10] -0.183% [at 11.8 µM] | activity change, negative = cytotoxicity [11] 20.6% [at 19 µM] | caspase activation [12] -0.113% [at 19 µM] | activity change, negative = cytotoxicity [13] 7.27% [at 19 µM] | caspase-3/7 activation [14] 0.154% [at 19 µM] | activity change, negative = cytotoxicity [15] 0.509% [at 19 µM] | activation [16] -3.97% [at 19 µM]

OC(c1ccccc1)(c1ccccc1)C1CCNCC1
inactive: Potency [1] | Potency [2] | Potency [3] | Potency [4] | Potency [5] | Potency [6] | outcome [7] | outcome [8] | outcome [9] | outcome [10] | Potency [11] | Potency [12] | Potency [13] | Potency [14] | Potency [15] | Potency [16] | max activation [18] -4.65% | Potency [19] | Potency [20] | Potency [17]

CC1=NNC(=O)N(/N=C/c2cccnc2)C1
inactive: Potency [1] | Potency [2] | Potency [3] | Potency [4] | Potency [5] | Potency [6] | outcome [7] | outcome [8] | outcome [9] | outcome [10] | Potency [11] | Potency [12] | Potency [13] | Potency [14] | Potency [15] | Potency [16] | Potency [17]
